Assay results published in the supplement of paper PMC10849652.
About 7,900 targets were measured; listed, in parts, are those with a hit and a random draw of the rest. About 0.6% of all pairs of compound and target were hits. A number with no mark means an inactive call.

Key:
Experiment in all cases: log2 fold change, soluble protein after heating vs DMSO (PISA); higher = thermal stabilisation; K562 cells, 10 uM, 30 min; active = over 0.2 and 3.5 SD of the protein, either way, in both replicates (recomputed)
YAE1 = YAE1 (UniProt Q9NRH1)
Summary of the method: (§1)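 Soluble protein was quantified by TMTpro 16plex LC-MS/MS after channel sums were equalised. It was obtained as the supernatant after 21,000xg for 90 min from pooled aliquots of K562 cells (2×10^6 cells/mL, 10 μM compound, 30 min) heated for 3 min across 48°C-58°C and extracted in PBS with 0.5% NP-40 at 4°C. Thermal stability values are relative to control samples and come from duplicates. They are given as log2 fold changes.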

YBX1 = YBX1 (UniProt P67809)
Summary of the method: as §1

YES1 = YES1 (UniProt P07947)
Summary of the method: as §1

YIPF4 = YIPF4 (UniProt Q9BSR8)
Summary of the method: as §1

YIPF5 isoform 3 = YIPF5 isoform 3 (UniProt Q969M3)
Chain of YIPF5 isoform 3 (Q969M3 whole entry, looked up, canonical isoform): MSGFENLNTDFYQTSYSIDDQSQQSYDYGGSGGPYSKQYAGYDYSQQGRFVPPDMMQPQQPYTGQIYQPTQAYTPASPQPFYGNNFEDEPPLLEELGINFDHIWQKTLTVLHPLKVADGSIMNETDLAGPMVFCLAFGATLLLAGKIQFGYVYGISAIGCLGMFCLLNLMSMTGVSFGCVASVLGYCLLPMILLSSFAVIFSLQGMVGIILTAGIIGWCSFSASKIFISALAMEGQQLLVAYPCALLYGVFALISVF
Summary of the method: as §1

YIPF6 = YIPF6 (UniProt Q96EC8)
Chain of YIPF6 (Q96EC8 whole entry, looked up): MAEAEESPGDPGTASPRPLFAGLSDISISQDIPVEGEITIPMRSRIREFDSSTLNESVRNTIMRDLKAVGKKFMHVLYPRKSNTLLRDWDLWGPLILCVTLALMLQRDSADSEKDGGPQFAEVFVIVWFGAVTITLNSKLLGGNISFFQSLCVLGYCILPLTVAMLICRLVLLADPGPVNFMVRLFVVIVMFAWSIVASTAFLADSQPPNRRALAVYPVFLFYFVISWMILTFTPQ
Summary of the method: as §1

YLPM1 = YLPM1 (UniProt P49750)
Chain of YLPM1 (P49750 whole entry, looked up): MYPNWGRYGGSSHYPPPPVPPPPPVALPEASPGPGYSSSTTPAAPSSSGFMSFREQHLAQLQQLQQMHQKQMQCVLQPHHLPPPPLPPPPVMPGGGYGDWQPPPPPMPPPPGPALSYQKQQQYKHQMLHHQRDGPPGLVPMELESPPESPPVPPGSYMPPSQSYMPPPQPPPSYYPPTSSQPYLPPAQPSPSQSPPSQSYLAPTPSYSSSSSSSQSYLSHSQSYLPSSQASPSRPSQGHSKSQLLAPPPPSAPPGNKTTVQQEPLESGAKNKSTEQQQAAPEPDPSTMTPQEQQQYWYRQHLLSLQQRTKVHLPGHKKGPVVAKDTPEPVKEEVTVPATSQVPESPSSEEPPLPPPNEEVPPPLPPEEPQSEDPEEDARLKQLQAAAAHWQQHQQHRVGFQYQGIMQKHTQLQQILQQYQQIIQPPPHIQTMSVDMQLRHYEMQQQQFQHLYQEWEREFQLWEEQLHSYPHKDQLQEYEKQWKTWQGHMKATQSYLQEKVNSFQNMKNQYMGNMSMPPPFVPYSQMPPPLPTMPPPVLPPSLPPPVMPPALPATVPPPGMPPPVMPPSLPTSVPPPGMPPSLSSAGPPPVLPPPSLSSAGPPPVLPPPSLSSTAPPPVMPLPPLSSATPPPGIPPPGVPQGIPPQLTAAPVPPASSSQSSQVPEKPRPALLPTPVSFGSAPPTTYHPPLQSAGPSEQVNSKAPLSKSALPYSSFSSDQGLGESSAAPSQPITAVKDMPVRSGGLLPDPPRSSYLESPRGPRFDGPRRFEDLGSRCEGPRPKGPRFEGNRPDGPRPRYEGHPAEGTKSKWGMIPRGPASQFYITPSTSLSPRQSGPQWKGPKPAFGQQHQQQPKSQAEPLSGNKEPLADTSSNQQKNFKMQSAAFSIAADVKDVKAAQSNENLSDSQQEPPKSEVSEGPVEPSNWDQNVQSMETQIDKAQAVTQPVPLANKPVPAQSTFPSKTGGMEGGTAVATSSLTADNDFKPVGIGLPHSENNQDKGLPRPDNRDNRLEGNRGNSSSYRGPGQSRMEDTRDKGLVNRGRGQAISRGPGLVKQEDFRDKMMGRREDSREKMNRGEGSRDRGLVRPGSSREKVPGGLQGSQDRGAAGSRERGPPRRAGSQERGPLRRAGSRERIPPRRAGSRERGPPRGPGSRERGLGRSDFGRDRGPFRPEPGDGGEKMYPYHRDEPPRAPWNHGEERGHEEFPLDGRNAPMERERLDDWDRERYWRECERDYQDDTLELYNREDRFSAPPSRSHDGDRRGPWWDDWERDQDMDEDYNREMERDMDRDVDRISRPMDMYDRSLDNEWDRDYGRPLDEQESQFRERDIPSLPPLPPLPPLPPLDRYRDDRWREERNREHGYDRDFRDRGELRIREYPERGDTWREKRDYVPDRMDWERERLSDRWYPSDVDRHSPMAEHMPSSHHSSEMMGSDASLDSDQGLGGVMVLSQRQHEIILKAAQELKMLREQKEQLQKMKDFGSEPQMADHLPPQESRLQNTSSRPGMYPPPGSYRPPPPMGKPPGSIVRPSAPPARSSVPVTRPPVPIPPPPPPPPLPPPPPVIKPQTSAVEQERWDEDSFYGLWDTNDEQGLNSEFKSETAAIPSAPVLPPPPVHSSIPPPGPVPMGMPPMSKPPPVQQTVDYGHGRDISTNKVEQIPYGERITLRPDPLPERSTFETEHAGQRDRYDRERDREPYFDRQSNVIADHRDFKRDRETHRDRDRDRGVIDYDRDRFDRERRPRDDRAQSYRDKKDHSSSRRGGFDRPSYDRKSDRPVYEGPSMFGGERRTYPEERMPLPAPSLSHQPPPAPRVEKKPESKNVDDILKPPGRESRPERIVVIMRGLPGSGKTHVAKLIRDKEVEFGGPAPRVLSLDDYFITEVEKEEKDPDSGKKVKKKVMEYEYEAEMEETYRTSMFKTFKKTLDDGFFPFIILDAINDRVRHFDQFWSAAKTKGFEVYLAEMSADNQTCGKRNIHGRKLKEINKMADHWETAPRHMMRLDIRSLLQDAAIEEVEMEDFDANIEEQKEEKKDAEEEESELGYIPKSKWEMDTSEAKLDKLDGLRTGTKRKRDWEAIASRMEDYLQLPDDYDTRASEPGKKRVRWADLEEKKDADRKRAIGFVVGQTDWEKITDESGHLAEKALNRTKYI
Summary of the method: as §1

YOD1 = YOD1 (UniProt Q5VVQ6)
Chain of YOD1 (Q5VVQ6 whole entry, looked up): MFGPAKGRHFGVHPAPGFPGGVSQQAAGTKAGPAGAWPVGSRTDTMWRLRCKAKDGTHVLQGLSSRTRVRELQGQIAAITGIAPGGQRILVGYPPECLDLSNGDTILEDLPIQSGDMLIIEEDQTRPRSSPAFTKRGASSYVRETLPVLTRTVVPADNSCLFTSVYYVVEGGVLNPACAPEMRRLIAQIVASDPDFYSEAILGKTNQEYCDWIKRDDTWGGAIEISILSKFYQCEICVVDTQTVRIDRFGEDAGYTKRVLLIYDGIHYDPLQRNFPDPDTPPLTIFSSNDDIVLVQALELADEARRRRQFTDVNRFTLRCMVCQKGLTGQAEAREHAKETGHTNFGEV
Summary of the method: as §1

YPEL5 = YPEL5 (UniProt P62699)
Chain of YPEL5 (P62699 whole entry, looked up): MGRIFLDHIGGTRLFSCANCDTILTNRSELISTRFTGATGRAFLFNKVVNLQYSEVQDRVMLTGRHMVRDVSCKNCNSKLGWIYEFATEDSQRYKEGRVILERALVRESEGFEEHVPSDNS
Summary of the method: as §1

YWHAB = YWHAB (UniProt P31946)
Chain of YWHAB (P31946 whole entry, looked up): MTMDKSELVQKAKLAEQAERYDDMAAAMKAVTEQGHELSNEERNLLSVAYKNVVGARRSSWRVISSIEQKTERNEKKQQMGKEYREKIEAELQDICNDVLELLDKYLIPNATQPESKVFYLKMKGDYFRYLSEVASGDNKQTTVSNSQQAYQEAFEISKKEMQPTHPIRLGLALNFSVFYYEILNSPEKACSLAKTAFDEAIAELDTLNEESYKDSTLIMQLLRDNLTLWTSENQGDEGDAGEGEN
Summary of the method: as §1

YWHAQ = YWHAQ (UniProt P27348)
Summary of the method: as §1

YWHAZ [1] = target: YWHAZ (UniProt P63104)
Chain of YWHAZ (UniProt P63104) (P63104 whole entry, looked up): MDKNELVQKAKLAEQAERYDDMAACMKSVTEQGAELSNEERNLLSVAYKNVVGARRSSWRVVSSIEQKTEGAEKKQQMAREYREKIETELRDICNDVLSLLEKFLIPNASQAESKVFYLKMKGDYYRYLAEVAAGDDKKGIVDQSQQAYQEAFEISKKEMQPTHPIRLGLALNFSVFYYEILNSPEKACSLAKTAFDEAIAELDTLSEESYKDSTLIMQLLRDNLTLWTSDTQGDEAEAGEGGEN
Summary of the method: as §1

YY1 = YY1 (UniProt P25490)
Chain of YY1 (P25490 whole entry, looked up): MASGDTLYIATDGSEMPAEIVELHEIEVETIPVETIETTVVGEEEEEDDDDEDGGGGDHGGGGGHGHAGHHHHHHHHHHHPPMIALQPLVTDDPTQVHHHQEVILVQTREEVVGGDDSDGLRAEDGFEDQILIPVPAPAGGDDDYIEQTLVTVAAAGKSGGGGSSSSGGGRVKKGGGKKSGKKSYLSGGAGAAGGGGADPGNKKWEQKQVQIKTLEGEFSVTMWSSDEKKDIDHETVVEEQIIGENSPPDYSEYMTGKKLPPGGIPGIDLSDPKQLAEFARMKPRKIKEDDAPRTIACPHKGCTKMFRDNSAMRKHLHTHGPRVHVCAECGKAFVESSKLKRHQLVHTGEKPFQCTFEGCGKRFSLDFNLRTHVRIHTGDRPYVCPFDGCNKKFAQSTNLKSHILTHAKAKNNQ
Summary of the method: as §1

ZADH2 = ZADH2 (UniProt Q8N4Q0)
Summary of the method: as §1

ZBTB17 isoform 2 = ZBTB17 isoform 2 (UniProt Q13105)
Summary of the method: as §1

ZBTB21 = ZBTB21 (UniProt Q9ULJ3)
Summary of the method: as §1

ZBTB43 = ZBTB43 (UniProt O43298)
Summary of the method: as §1

ZC3H18 = ZC3H18 (UniProt Q86VM9)
Chain of ZC3H18 (Q86VM9 whole entry, looked up): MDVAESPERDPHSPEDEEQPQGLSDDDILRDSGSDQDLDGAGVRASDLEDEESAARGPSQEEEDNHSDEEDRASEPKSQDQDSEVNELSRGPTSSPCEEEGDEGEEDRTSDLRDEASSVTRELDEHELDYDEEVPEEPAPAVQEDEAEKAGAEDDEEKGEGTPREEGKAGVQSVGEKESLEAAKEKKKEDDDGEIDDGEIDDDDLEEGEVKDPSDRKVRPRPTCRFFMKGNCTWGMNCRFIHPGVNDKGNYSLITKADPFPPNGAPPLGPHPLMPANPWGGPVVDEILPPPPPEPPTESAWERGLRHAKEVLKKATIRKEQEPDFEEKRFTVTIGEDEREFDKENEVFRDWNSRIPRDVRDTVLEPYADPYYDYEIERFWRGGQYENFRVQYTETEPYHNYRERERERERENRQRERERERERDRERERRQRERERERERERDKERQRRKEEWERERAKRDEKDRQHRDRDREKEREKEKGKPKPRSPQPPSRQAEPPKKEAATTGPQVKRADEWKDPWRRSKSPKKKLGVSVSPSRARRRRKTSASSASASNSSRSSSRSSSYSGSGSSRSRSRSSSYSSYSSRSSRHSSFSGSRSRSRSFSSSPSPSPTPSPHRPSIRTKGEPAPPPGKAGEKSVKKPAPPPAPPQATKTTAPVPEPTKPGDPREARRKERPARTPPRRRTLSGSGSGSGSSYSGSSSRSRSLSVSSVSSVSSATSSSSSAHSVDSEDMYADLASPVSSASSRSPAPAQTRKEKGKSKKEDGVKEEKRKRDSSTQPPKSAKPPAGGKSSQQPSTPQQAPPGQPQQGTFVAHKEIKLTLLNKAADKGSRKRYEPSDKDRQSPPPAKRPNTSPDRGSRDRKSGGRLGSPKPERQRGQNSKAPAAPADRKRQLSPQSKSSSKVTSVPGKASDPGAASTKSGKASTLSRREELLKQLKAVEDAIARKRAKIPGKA
Summary of the method: as §1

YWHAZ [2] = target: YWHAZ (UniProt E7ESK7)
Summary of the method: as §1

| SMILES | log2 fold change (YAE1) | log2 fold change (YBX1) | log2 fold change (YES1) | log2 fold change (YIPF4) | log2 fold change (YIPF5 isoform 3) | log2 fold change (YIPF6) | log2 fold change (YLPM1) | log2 fold change (YOD1) | log2 fold change (YPEL5) | log2 fold change (YWHAB) | log2 fold change (YWHAQ) | log2 fold change (YWHAZ [1]) | log2 fold change (YY1) | log2 fold change (ZADH2) | log2 fold change (ZBTB17 isoform 2) | log2 fold change (ZBTB21) | log2 fold change (ZBTB43) | log2 fold change (ZC3H18) | log2 fold change (YWHAZ [2]) |
| --- | --- | --- | --- | --- | --- | --- | --- | --- | --- | --- | --- | --- | --- | --- | --- | --- | --- | --- | --- |
| CNC(=O)c1ccccc1Nc1nc(Nc2ccc(N3CCOCC3)cc2OC)ncc1Cl | -0.002 | 0.01 | -0.623 (active) | 0.062 | 0.088 | -0.006 | -0.006 | 0.011 | 0.08 | 0.019 | 0.049 | -0.013 | -0.046 | -0.051 | -0.041 | -0.012 | -0.007 | -0.01 |  |
| CC[C@H](C)[C@H](NC(=O)[C@H]([C@@H](C)CC)N(C)C(C)=O)C(=O)N[C@H](C(=O)N[C@@H](CC(C)C)C(=O)[C@@]1(C)CO1)[C@@H](C)O [epoxomicin] | 0.118 | -0.191 | 0.009 | -0.005 | 0.023 | 0.013 | 0.059 | 0.051 | -0.052 | 0.018 | 0.111 | 0.041 | -0.003 | 0.077 |  | -0.168 | -0.054 | -0.059 | -0.075 |
| Cn1c2cc(S(C)=O)sc2c2cnn(Cc3cccc(N)c3)c(=O)c21 (stereo unspecified) | 0.046 | 0.183 | 0.053 | -0.06 | 0.043 | -0.097 | -0.057 | -0.04 | 0.132 | -0.068 | -0.167 | -0.115 | 0.045 | -0.013 |  | 0.049 | 0.017 | 0.135 | 0.101 |
| CS(=O)(=O)CCNCc1ccc(-c2ccc3ncnc(Nc4ccc(OCc5cccc(F)c5)c(Cl)c4)c3c2)o1 [lapatinib] | -0.052 | 0.317 | 0.057 | -0.13 | -0.163 | 0.061 | -0.028 | 0.01 | -0.113 | -0.016 | 0.219 | 0.197 | -0.023 | -0.049 |  | 0.032 |  | 0.111 | -0.051 |
| COc1cc2nc(-c3cc(F)ccc3O)nc(N[C@@H]3CNC[C@H]3C(C)(C)O)c2cc1OC | 0.125 | -0.054 | -0.052 | -0.094 | 0.13 | 0.043 | 0.1 | 0.018 | 0.096 | -0.062 | -0.148 | -0.163 | -0.268 (active) | 0.045 |  | 0.022 |  | -0.066 | 0.028 |
| CC[C@@H]1C(=O)N(C)c2cnc(Nc3ccc(C(=O)N[C@H]4CC[C@H](N5CCN(CC6CC6)CC5)CC4)cc3OC)nc2N1C(C)C [volasertib] | -0.101 | 0.508 | -0.038 | 0.134 | 0.058 | -0.037 | -0.265 (active) | -0.247 | -0.022 | 0.024 | -0.073 | -0.016 | -0.44 (active) | 0.754 (active) |  | -0.063 |  | -0.085 | -0.173 |
| C#Cc1cccc(Nc2ncnc3cc(OCCOC)c(OCCOC)cc23)c1 [erlotinib] | 0.055 | -0.173 | -0.145 | 0.004 | 0.011 | -0.017 | 0.084 | 0.064 | 0.049 | 0.011 | -0.07 | 0.011 | -0.019 | 0.005 | -0.048 | 0.235 | 0.081 | -0.066 |  |
| C[C@H](Nc1ncnc2nc[nH]c12)c1cc2cccc(Cl)c2c(=O)n1-c1ccccc1 [duvelisib] | -0.021 | -0.208 | 0.062 | 0.163 | -0.107 | 0.259 | 0.08 | 0.033 | -0.084 | 0.056 | -0.144 | -0.084 | -0.007 | 0.033 |  | 0.081 | 0.027 | 0.019 | 0.171 |
| CNc1nc(-c2ccc3c(N)n[nH]c3c2)cc(N2C[C@@H](C(=O)NC3CCCCC3)CC[C@H]2C)n1 | -0.092 | 0.044 | -0.037 | -0.082 | -0.115 | -0.039 | 0.006 | 0.011 | -0.06 | -0.015 | 0.179 | 0.031 | -0.08 | -0.011 |  | -0.111 | -0.014 | -0.136 | -0.097 |
| CC[C@@H]1C(=O)N(C)c2cnc(Nc3ccc(C(=O)NC4CCN(C)CC4)cc3OC)nc2N1C1CCCC1 | -0.022 | 0.262 | 0.129 | 0.022 | 0.088 | -0.001 | -0.016 | -0.099 | 0.024 | -0.055 | -0.141 | -0.083 | -0.149 | 0.153 |  |  | -0.061 | -0.008 | 0.1 |
| CN1CC[C@H](c2c(O)cc(O)c3c(=O)cc(-c4ccccc4Cl)oc23)[C@H](O)C1 [alvocidib] | 0.249 (active) | 0.295 | -0.029 | 0.027 | 0.003 | 0.022 | 0 | -0.088 | -0.234 | -0.06 | -0.192 | -0.056 | -0.099 | -0.05 |  | -0.067 | 0.008 | -0.217 | -0.003 |
| c1cc(OCCN2CCCCC2)cc(-c2n[nH]c3ccc(-c4nnc[nH]4)cc23)c1 | -0.001 | -0.156 | -0.235 | -0.051 | -0.043 | 0.036 | 0 | 0.043 | 0.067 | -0.019 | 0.105 | 0.05 | -0.052 | -0.017 |  |  | -0.026 | -0.147 | 0.095 |
| Cc1ccc(Sc2cncc3sc(C(N)=O)cc23)cc1 | -0.012 | -0.124 | 0.03 | -0.023 | 0.071 | -0.018 | -0.008 | 0.009 | 0.01 | -0.033 | 0.079 | 0.123 | 0.01 | -0.015 |  | 0.008 |  | -0.064 | -0.019 |
| CCCS(=O)(=O)Nc1ccc(F)c(C(=O)c2c[nH]c3ncc(Cl)cc23)c1F | -0.037 | -0.137 | -0.217 | -0.01 | -0.096 | 0.004 | 0.047 | 0.033 | -0.127 | 0.031 | 0.233 | 0.228 (active) | 0.037 | -0.012 |  | 0.091 |  | -0.019 | -0.05 |
| Oc1cc(-c2nc(-c3ccccc3)[nH]c2-c2ccncc2)ccc1Cl | -0.015 | -0.053 | -0.112 | -0.054 | -0.05 | -0.041 | -0.024 | -0.02 | 0.213 | -0.02 | 0.284 | 0.096 | -0.053 | 0.121 |  | -0.067 | -0.064 | 0.015 | -0.068 |
| Cc1cc(SCc2sc(-c3ccc(C(F)(F)F)cc3)nc2C)ccc1OCC(=O)O | 0.021 | -0.024 | 0.06 | -0.04 | 0.015 | -0.175 | 0 | 0.061 | 0.098 | 0.005 | 0.119 | 0.012 | 0.002 | -0.027 |  | 0.043 | 0.041 | -0.034 | -0.02 |
